# “And” between values parts separate entries of the source, which are not always exact repeats. Equal entries are not always repeated. About 2,600 (16%) of roughly 16,000 compounds were called active. Roughly 20% stayed inconclusive and do not appear here. Calls follow the shape of the dose curve; as a rule, active = well fitted curve in the direction sought with a large enough effect; inconclusive = small, poorly fitted or top-dose-only effect, or effect the other way; inactive = no such curve, though single readings can be large or run the other way. The list is a sample of the results. A structure can be active in one record and inactive in another.
# Target: Cytochrome P450 2D6 (Homo sapiens) (UniProt P10635)
# Sequence (P10635 whole entry, looked up): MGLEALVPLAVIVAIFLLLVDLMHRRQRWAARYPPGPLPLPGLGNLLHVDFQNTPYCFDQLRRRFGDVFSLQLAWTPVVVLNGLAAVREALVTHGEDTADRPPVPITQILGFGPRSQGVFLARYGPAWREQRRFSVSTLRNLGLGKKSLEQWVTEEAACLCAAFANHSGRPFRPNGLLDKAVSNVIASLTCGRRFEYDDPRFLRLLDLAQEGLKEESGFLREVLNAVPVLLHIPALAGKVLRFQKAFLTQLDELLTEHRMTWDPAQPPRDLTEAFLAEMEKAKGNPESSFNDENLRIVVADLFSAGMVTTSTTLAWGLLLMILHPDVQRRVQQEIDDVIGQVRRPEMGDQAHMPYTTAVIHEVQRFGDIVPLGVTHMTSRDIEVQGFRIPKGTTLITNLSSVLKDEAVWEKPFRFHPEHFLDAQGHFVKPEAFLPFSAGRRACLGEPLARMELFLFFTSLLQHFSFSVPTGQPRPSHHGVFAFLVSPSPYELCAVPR
# Assay: Cytochrome panel assay with activity outcomes
# Settings: recombinant CYP, pro-luciferin dealkylation, luminescence, p450-cyp2d6; series mostly up to 57.1 µM; activity, negative = inhibition: at the top concentration
# % is scaled to controls: 0 for no effect and ±100 for the full control effect.
SMILES,"activity, negative = inhibition",AC50
C[C@@H](C(=O)Nc1ccc2ccccc2c1)[C@@H]1C[C@@]1(C)[C@@H](NS(=O)(=O)c1ccc(-c2ccccc2)cc1)c1ccccc1,3.73% (inactive),
COc1ccc(C(=O)NNC(=O)CSc2nnc(COc3ccc4ccccc4c3)n2C)cc1,-0.0652% (inactive),
Cc1ccc(S(=O)(=O)N/N=C/c2ccc(OC3CSC3)cc2)cc1,5.99% (inactive),
C/C(=N\NC(=O)c1ccncc1)c1ccc2ccccc2c1O,-2.13% [at 11.4 µM] (inactive),
Cc1nc(SCC(=O)NCCc2ccccc2)c2oc3ccccc3c2n1,29.1% (inactive),
Cc1noc(C)c1C(=O)N1CCC2(CCCN(Cc3nccs3)C2)CC1,-12.8% (inactive),
N#Cc1ccc(CN2CC3(CCN(C(=O)c4cccc(F)c4)CC3)C2)cc1,-5.46% (inactive),
CN1CCN(c2ncnc3ccc(-c4ccccc4C#N)cc23)CC1,-6.68% (inactive),
CNC(=O)c1cc2c(cn1)[nH]c1ccccc12,-7.85% (inactive),
CN1CCN(c2cc(-c3ccc(N(C)C)cc3)ncn2)CC1,-3.44% (inactive),
CCCCCC(=O)O[C@H](CC(=O)O)C[N+](C)(C)C,-11.7% (inactive),
O=C(CC1CCCCC1)N1CCC(c2nc(-c3ccc(S(=O)(=O)N4CCCC4)cc3)no2)CC1,-17% (inactive),
Cn1c(=O)c2cc(S(=O)(=O)NCCC(=O)NCCc3ccc(Cl)cc3)ccc2n(C)c1=O,,15800 nM (active)
O=[N+]([O-])c1ccc(C2CCCC/C2=N\OCc2cccc(F)c2)c([N+](=O)[O-])c1 (stereo not given),-13.9% (inactive),
CCC(Sc1nc(=O)cc(N)n1CCc1ccccc1)C(=O)Nc1ccccc1C#N (stereo not given),,15800 nM (active)
CCCc1c(O)c2ccccc2n(-c2ccccc2)c1=O,1.37% (inactive),
CCc1ccccc1NC(=S)NCc1ccc2c(c1)OCO2,,1260 nM (active)
COc1ccccc1CN1CCCC2(CCN(C(=O)c3ccco3)CC2)C1,,2510 nM (active)
Cc1ccc(-n2c(CCC(=O)O)ccc2-c2cccs2)cc1C,3.62% (inactive),
COc1ccccc1Cn1c(=S)[nH]c2cc(C(=O)N3CCN(C)CC3)ccc2c1=O,2.19% (inactive),
CCNc1ncc2ncc(=O)n(C[C@H]3CCCO3)c2n1,-8.66% (inactive),
O=C(N[C@@]1(C(=O)O)C[C@@H]1c1ccccc1)c1ccccc1,11.3% [at 11.4 µM] (inactive),
C/C(=N\[N+](C)(C)C)c1ccc(C)c(C)c1,-19.6% [at 11.4 µM] (inactive),
COCC(=O)N1CCC2(CC1)CN(Cc1ccccc1OC)C2,-0.881% (inactive),
Cc1ccc(-n2c(N)c(C(=O)NCc3ccco3)sc2=S)cc1,-9.85% (inactive),

SMILES,"activity, negative = inhibition",AC50
CN(C)C(=O)c1ccc(-c2ccc3ncnc(NCCN4CCOCC4)c3c2)cc1,-3.71% (inactive),
CN(C)CCCNc1ncnc2nc[nH]c12,1.66% [at 11.4 µM] (inactive),
[O-][N+]1(CC[N+]2([O-])CCCCC2)CCCCC1,3.01% [at 11.4 µM] (inactive),
COc1ccc(NC(=O)C2CCN(C(=O)c3cccs3)CC2)c(OC)c1,16.9% (inactive),
O=S(=O)(c1ccccc1)N1CCC2(CC1)CN(c1ncccn1)C2,5.25% (inactive),
CN(C)Cc1ccccc1-c1nccc(NC2CC2)n1,,631 nM (active)
Cc1cccc(Nc2cc(Cl)nc(SCC(=O)O)n2)c1C,,3160 nM (active)
O=C(NCC1CCCO1)/C(=C\c1ccco1)NC(=O)c1ccccc1 (stereo not given),3.99% (inactive),
[O-][n+]1c(CN2CCCCC2)nc2cccc3c2c1-c1ccccc1-3,-13.1% [at 11.4 µM] (inactive),
Cc1nn(C)cc1CNC(=O)CCC(=O)O,-3.76% (inactive),
Cc1ccc(S(=O)(=O)N[C@H]2COC(=O)[C@@H](C)COC(=O)[C@H](C)NC(=O)C/C=C\[C@H]2C)cc1,-1.17% [at 11.4 µM] (inactive),
CCCC/C=C/C(NC(=O)c1ccc(C(F)(F)F)cc1)c1ccccc1 (stereo not given),,inactive
O=C1CN(C(=O)c2ccc(Br)o2)C(c2ccc(F)cc2)c2cc(Cl)ccc2N1 (stereo not given),-25.2% (inactive),
C[C@@H]1CC[C@H]2C(=O)N3[C@@H](CC[C@@H](C)[C@@H]3c3ccc(Br)cc3)C(=O)N2[C@@H]1c1ccc(Br)cc1,-14.2% [at 11.4 µM] (inactive),
CC1(C)CC(=O)C(C(C#Cc2ccccc2)C2=C(O)CC(C)(C)CC2=O)=C(O)C1,-10.5% (inactive),
CC1=CC(C)(C)Nc2ccc(CSc3ccccc3)cc21,,631 nM (active)
CCN1CCC[C@H]1CNC(=O)c1c(OC)ccc(Br)c1OC,,inactive and 200 nM (active)
c1ccc(CSCCc2ccncc2)cc1,,1260 nM (active)
O=C(c1cc(-c2ccccc2Cl)on1)N1CCN(C(=O)c2ccco2)CC1,-1.39% (inactive),
CC(C)CN(C)c1nc(N)c(C(=O)N=C(N)N)nc1Cl,,39800 nM (active)
Cn1c(=O)c2[nH]c(CSCc3ccccc3)nc2n(C)c1=O,-20.6% [at 11.4 µM] (inactive),
C[C@@H](C(=O)O)c1ccc(C(=O)c2cccs2)cc1,-5.01% [at 25.6 µM] (inactive),
Cc1noc(C)c1C(=O)N1CCC[C@@]2(CCN(Cc3ccccc3)C2)C1,,7940 nM (active)
O=C(Nc1nnc(C2CC2)s1)c1ccncc1,-18.1% (inactive),
O=C(O)COc1ccc(-c2nccc(-c3cccs3)n2)cc1,-18.2% (inactive),

# Reference: PubChem BioAssay AID1851 (National Center for Advancing Translational Sciences (NCATS), 2009)
